Hits are enriched below; roughly 4% of the tested compounds scored in any of these assays.
UGM FP inh = M. tuberculosis UGM enzyme inhibitors, primary screen, biochemical, fluorescence polarization, single point; inhibition, % at 10 µM; 320,000 tested, 0.06% active; purified UGM, fluorescence polarization probe displacement; AID 504406, 2011; in the data active = inhibition above about 10%, passing the limit was not always enough; inconclusive = no clear call, values can overlap the other calls
Mtb FBA inh = Mtb FBA enzyme inhibitors, primary screen, biochemical, fluorescence, strain H37Rv | inhibition, % at 1 µM | Fructose-bisphosphate aldolase (Mycobacterium tuberculosis (strain ATCC 25618 / H37Rv)), … | AID 588726, 2011 | 360,000 tested, 2.3% active | purified M. tuberculosis FBA, fluorescence read-out; in the data active = inhibition above about 27%
RecA splice inh = Mtb RecA intein splicing inhibitors, primary screen, biochemical, fluorescence, HTS | Protein RecA (Mycobacterium tuberculosis (strain ATCC 25618 / H37Rv)), P9WHJ3 | cell-free RecA intein splicing | inhibition, % (concentration not given with the values) | 290,000 tested, 0.75% active | AID 2221, 2009; in the data active = inhibition above about 30%; inconclusive = no clear call, values can overlap the other calls
Target sequence (P9WHJ3 whole entry, looked up, canonical isoform): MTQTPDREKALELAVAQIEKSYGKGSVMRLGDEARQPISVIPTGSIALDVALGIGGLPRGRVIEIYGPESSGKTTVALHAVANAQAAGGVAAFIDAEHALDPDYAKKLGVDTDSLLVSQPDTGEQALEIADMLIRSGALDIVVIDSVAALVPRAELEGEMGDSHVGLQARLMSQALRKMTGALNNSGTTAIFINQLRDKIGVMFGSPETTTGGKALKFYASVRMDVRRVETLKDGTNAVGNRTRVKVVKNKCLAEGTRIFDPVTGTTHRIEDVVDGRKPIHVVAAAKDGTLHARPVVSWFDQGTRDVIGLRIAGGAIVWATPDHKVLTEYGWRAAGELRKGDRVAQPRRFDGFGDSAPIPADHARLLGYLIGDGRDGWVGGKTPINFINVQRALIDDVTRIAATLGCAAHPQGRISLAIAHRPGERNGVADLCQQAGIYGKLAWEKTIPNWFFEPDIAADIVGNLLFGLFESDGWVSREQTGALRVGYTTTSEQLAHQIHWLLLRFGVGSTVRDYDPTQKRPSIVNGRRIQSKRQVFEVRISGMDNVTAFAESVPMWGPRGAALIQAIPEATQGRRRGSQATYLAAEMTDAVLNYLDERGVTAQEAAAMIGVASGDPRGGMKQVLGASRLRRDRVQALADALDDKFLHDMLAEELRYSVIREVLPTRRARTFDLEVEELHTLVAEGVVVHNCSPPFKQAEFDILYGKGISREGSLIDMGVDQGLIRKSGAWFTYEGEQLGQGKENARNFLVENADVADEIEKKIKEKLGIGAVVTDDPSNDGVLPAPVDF
Mtb bLac sens = beta-lactam sensitization of Mtb H37Rv, H37Rv. 330,000 tested, 0.27% active. AID 434955, 2010. inhibition, % at 25 µM. M. tuberculosis H37Rv growth with meropenem, percent inhibition; call rule not given here;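 also: growth measured after seven days incubation then overnight dye step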
GDH-TPI counter = GDH-TPI coupling enzyme inhibitors, primary screen, artefact control for M. tuberculosis FBA inhibitor project, biochemical, absorbance, full deck; GDH-TPI coupled enzyme counterscreen, NADH absorbance; inhibition, % at 4.8 µM; 360,000 tested, 1.2% active; AID 588335, 2011; in the data active = inhibition above about 30%
Rv3671c protease = Rv3671c serine protease inhibitors, primary screen, biochemical, fluorescence polarization, M. tuberculosis H37Rv; P9WHR9; inhibition, % at 5.96 µM; 320,000 tested, 0.048% active; AID 2606, 2010; in the data active = inhibition above about 38%;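 also: extracellular domain of Rv3671c used as enzyme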
Each line names hits and unclear results; the compound was inactive in the other large screens.

CC1(C(=O)NS(=O)(=O)c2cccs2)CCN1C(=O)Cc1ccccc1 (stereo not given)	none (no result: UGM FP inh, RecA splice inh, Mtb bLac sens, Rv3671c protease)
COc1ccc2nc(-c3ccc(Cl)cc3)cc(C(=O)O)c2c1	Mtb FBA inh active
C[C@H](CO)N1C[C@H](C)[C@@H](CN(C)C(=O)Nc2ccc3c(c2)OCO3)Oc2ccc(NC(=O)CCC(F)(F)F)cc2C1=O	none (no result: RecA splice inh)
CCC(C)(C)C1CCc2[nH]nc(C(=O)NCCCNC(=O)OC(C)(C)C)c2C1 (stereo not given)	none (no result: RecA splice inh)
OC[C@@H]1CN(Cc2ccc(Cl)cc2)C[C@H](n2cnc3c(NCc4ccc(F)cc4)ncnc32)O1	none (no result: UGM FP inh, RecA splice inh, Mtb bLac sens, Rv3671c protease)
CC1CCCN(C(=O)c2nn(C)c3c2CS(=O)(=O)c2ccccc2-3)C1 (stereo not given)	none
CCc1ccc(C(O)c2ncc(-c3cccc(OC)c3)[nH]2)cc1 (stereo not given)	none (no result: UGM FP inh, RecA splice inh, Mtb bLac sens, Rv3671c protease)
CCOC(=O)COc1ccc(C(c2c(C)[nH][nH]c2=O)c2c(C)[nH][nH]c2=O)cc1	none
CCOc1cc(/C=N\NC(=O)c2c(C)nc3ccccn23)ccc1O	GDH-TPI counter 48
Cc1c(C(=O)O)sc2nc(-c3cccs3)cc(C(F)(F)F)c12	Mtb FBA inh 32.0
C(=N\Nc1nc2ccccc2[nH]1)/c1ccccc1	none
CCOC(=O)c1sc(NC(=O)CSc2nc(C)cc(C)n2)c(C#N)c1C	GDH-TPI counter 31.8
COc1ccc(-c2cc(C(=O)N3CCCCCC3)c3cc(C)ccc3n2)cc1	Mtb FBA inh 153
CCn1cc(/C=C(\NC(=O)c2ccc(OC)cc2)C(=O)N2CCOCC2)c2ccccc21	GDH-TPI counter 38
CCOC(=O)C1=C(C)OC(N)=C(C#N)C1c1ccccc1 (stereo not given)	none
COc1ccc(/C=C2\CCn3c2nc2cc(C(=O)O)ccc2c3=O)cc1O	GDH-TPI counter 50.7 (no result: UGM FP inh)
CC(C)[C@H](NC(=O)c1cc2cc(Cl)ccc2n1C)C(=O)N1CCC(C(=O)O)CC1	none
CC(C)CCN(C(=O)c1csnn1)C(C(=O)NC1CCCCC1)c1ccc(F)cc1 (stereo not given)	none
CCOC(=O)C1=CC[C@@H](c2ccccc2C(F)(F)F)N(S(=O)(=O)c2ccc(C)cc2)[C@H]1c1ccc(C#N)cc1	none (no result: UGM FP inh, RecA splice inh, Mtb bLac sens, GDH-TPI counter, Rv3671c protease)
CS(=O)(=O)c1ccc2nc(NC(=O)c3ccco3)sc2c1	GDH-TPI counter 46
COc1ccc(-c2nc(C#N)c(NCCCn3ccnc3)o2)cc1OC	Mtb FBA inh active
Cc1cccc2c(N=NC(=O)C(C)n3cnc4ccccc4c3=O)c(O)[nH]c12 (stereo not given)	GDH-TPI counter 35
O=C(c1ccccc1Br)N(Cc1ccccc1)c1ccccc1	none
CNc1cncc(-c2ccc(OCCCN(C)C)nc2)n1	Mtb FBA inh active (no result: UGM FP inh, RecA splice inh, Mtb bLac sens, Rv3671c protease)
O=C1NCC(COc2ccc([N+](=O)[O-])cc2)O1 (stereo not given)	none
Cc1nc(-c2cnn(-c3ccccc3)c2)c2cc(C)oc2n1	Mtb FBA inh 119
COC(=O)Cc1c(C)c2ccc(OCc3nn[nH]n3)cc2oc1=O	Mtb FBA inh 189
Cc1[nH][nH]c(=O)c1C(c1ccccc1[N+](=O)[O-])C(C#N)C#N (stereo not given)	RecA splice inh 70
O=c1nccc(N/N=C/c2ccccc2O)[nH]1	GDH-TPI counter 38 (no result: Rv3671c protease)
COc1ccc(CCNc2cc(N3CCN(C(=O)c4ccc(C)cc4)CC3)ccc2[N+](=O)[O-])cc1OC	Rv3671c protease 42.6 (no result: Mtb FBA inh, GDH-TPI counter)
CC(=O)OC1=Cc2c(ccc3ccc(=O)oc23)OC1(C)C	none
C=CCn1c(-c2ccc(OC)cc2)nc2nc3ccccc3nc21	Mtb FBA inh 144
COCCNC(=O)CN1C(=O)NC(c2ccccc2)(c2ccccc2)C1=O	none
O=C1CC(C(=O)Nc2ccc(F)cc2)S/C(=N\N=C\c2ccco2)N1 (stereo not given)	GDH-TPI counter 34
O=C1/C(=C\c2ccc(O)cc2)SC(=S)N1/N=C/c1ccc(O)cc1	GDH-TPI counter 38
O=C(Nc1nc2ccccc2s1)c1cc2c(s1)-c1ccccc1OC2	none
COC(=O)N/N=C/c1ccc(-c2ccccc2Cl)o1	GDH-TPI counter 35
Cc1ccc(S(=O)(=O)Oc2ccccc2/C=N/O)cc1	none
CCCCN1CC(=O)N2[C@@H]3c4cc(OC)ccc4OC[C@@H]3[C@H](C(=O)OCC)[C@]2(C)C1=O	none (no result: UGM FP inh, RecA splice inh, Mtb bLac sens, Rv3671c protease)
c1ccc(CCNc2ccc3ncc(-c4cccc5ccccc45)n3n2)nc1	none (no result: UGM FP inh, RecA splice inh, Mtb bLac sens, Rv3671c protease)
COc1ccc(-c2cc(C(=O)N3CCCCC3)c3ccccc3n2)cc1	Mtb FBA inh 128
CNc1cccc(-c2c(OC)cccc2OC)n1	none (no result: UGM FP inh, RecA splice inh, Mtb bLac sens, Rv3671c protease)
Cc1cc2nc(-c3ccc[nH]c3=O)n(Cc3cccc(F)c3)c2cc1C	Mtb FBA inh 149.4
CNC(=O)c1cccn(Cc2cc(C(F)(F)F)cc(C(F)(F)F)c2)c1=O	none
CCOCc1nc2nc(Cl)c(Cl)nc2[nH]1	none (no result: UGM FP inh, RecA splice inh, Mtb bLac sens, Rv3671c protease)
Cc1noc(C)c1NC(=O)N(C)C[C@@H]1Oc2ncc(Br)cc2C(=O)N([C@@H](C)CO)C[C@H]1C	none (no result: UGM FP inh, RecA splice inh, Mtb bLac sens, Rv3671c protease)
Cc1ccc(NCC(=O)N/N=C/c2cccn2C)cc1	GDH-TPI counter 35.2
CCOC(=O)c1n[nH]n(-c2cc(Cl)cc(Cl)c2)c1=O	none (no result: RecA splice inh)
CC(Sc1nc(N)cc(N)n1)C(=O)Nc1ccc(N2CCOCC2)cc1 (stereo not given)	none (no result: RecA splice inh)
COc1ccc(-c2cc(=Nc3cccc(C(=O)O)c3)c3cc(C)ccc3o2)cc1	Mtb FBA inh active
COc1ccccc1C(=O)NCC(=O)N=Nc1c(O)n(C(C)C)c2ccccc12	GDH-TPI counter 31
O=c1/c(=C/c2ccco2)sc2n1CN(c1cccc(Br)c1)CN=2	GDH-TPI counter 38.2
COc1cc(/C=N/NC(=O)c2ccc([N+](=O)[O-])cc2Cl)cc(Br)c1O	GDH-TPI counter 42.1
CCCc1cc(NCCCCO)n2c(nc3ccccc32)c1C#N	Mtb FBA inh 178, Mtb bLac sens inconclusive
Cc1cc(S(=O)(=O)NCC(c2ccc3c(c2)OCO3)N2CCOCC2)ccc1F (stereo not given)	none
COc1ccc(COC(=O)c2ccc(Br)c(S(=O)(=O)N3CCOCC3)c2)cc1F	none
O=C(Nc1ccc(C(=O)O)cc1)/C(=C\c1ccc2c(c1)OCO2)NC(=O)c1ccco1	none
COc1ccc(N2C(=O)c3ccccc3NC2c2ccc(OC)c(CSc3ccccn3)c2)cc1 (stereo not given)	none
O=C1c2cccc3cc([N+](=O)[O-])cc(c23)C(=O)N1/N=C/c1ccc(O)cc1O	GDH-TPI counter 56
O=C1c2cccc3cc([N+](=O)[O-])cc(c23)C(=O)N1CCN1CCCC1	none (no result: UGM FP inh, Mtb bLac sens, Rv3671c protease)
CC1=CC(c2ccc(Cl)cc2)n2nc(NC(=O)c3ccccc3)nc2N1 (stereo not given)	none

Screening results (PubChem)
